Experimental data taken from PMC7862700, “An all-to-all approach to the identification of sequence-specific readers for epigenetic DNA modifications on cytosine”.

How the values were obtained:
Experiment in all cases: DAPPL (digital affinity profiling via proximity ligation, sequencing); 10 mM Tris-HCl pH 7.5, 50 mM NaCl, 1 mM DTT, 4% glycerol, room temperature, 30 min; GST-TFs on glutathione beads, 16-mer random dsDNA library, 0.1% formaldehyde crosslink after washing; high values mean tight binding
Conditions in all cases: protein: recombinant; tags: N-terminal GST; dsDNA, one strand shown
ELK1 = target: T1, ELK1 (Homo sapiens, UniProt P19419 1-428)
T1 sequence: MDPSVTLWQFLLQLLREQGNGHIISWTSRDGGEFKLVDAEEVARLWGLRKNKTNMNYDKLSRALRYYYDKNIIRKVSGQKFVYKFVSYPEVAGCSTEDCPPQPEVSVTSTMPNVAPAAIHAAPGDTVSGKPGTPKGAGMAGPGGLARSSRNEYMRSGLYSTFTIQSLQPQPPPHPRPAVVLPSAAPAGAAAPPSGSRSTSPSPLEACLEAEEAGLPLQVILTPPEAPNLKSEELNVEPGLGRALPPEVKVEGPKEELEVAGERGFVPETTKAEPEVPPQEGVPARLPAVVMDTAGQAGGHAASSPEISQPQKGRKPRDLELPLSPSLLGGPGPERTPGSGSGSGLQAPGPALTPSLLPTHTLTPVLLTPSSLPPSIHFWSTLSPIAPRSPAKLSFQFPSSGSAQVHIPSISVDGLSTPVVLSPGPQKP
Summary of the method: (§1)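 Human transcription factors were made in yeast as GST fusions, captured on glutathione beads and barcoded with DNA. With a tag-only sample included, the pool was incubated with 200 nmole of a random double-stranded 16-mer DNA library in Tris/NaCl/DTT/glycerol buffer at room temperature for 30 min, then crosslinked with 0.1% formaldehyde after washing, ligated by proximity, amplified and sequenced. For binding signal, each hexamer's read frequency for a factor is divided by its frequency for the tag-only sample.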

GABPA = target: T2, GABPA (Homo sapiens, UniProt Q06546 1-454)
T2 sequence: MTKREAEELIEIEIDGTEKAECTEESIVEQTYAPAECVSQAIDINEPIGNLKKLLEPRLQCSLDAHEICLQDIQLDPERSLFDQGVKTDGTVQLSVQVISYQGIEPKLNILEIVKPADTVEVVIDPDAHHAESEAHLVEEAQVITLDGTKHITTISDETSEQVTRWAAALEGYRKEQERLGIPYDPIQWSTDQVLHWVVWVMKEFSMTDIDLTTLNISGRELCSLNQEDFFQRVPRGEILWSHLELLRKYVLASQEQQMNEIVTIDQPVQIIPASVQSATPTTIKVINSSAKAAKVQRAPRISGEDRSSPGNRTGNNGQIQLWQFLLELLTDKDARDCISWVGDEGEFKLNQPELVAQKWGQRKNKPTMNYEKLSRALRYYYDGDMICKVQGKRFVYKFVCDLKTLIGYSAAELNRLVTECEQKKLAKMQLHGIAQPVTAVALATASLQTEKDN
Summary of the method: as §1

ERG = target: T3, ERG (Homo sapiens, UniProt P11308 1-479)
T3 sequence: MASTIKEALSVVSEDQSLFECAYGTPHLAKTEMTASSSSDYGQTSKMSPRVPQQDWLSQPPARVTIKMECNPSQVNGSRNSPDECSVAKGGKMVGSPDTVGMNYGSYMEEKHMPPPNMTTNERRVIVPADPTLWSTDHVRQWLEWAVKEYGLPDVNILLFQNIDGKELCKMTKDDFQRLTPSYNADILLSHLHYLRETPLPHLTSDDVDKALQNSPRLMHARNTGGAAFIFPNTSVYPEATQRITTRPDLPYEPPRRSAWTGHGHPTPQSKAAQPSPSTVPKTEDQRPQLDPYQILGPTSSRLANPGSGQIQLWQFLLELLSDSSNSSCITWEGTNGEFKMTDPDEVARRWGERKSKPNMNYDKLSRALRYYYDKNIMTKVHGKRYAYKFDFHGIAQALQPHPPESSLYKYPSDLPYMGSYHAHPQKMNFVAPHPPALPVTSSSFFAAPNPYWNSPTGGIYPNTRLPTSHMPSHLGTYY
Summary of the method: as §1

SPIB = SPIB (Homo sapiens, UniProt Q01892 1-262)
Sequence of SPIB (Q01892 whole entry): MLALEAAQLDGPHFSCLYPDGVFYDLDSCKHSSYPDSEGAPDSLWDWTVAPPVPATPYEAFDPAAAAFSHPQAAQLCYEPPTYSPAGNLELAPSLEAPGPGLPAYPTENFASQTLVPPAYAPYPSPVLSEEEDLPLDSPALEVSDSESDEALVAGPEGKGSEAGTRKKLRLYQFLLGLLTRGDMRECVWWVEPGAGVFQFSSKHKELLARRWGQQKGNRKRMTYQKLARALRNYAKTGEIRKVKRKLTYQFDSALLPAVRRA
Summary of the method: as §1

SPIC = target: T4, SPIC (Homo sapiens, UniProt Q8N5J4 1-248)
T4 sequence: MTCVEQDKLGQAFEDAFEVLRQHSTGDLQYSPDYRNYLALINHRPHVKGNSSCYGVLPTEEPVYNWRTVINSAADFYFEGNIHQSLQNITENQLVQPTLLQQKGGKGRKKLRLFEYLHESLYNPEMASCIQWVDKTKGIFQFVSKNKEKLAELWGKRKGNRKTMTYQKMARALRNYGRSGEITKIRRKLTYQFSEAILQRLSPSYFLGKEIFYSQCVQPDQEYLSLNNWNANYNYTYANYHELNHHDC
Summary of the method: as §1

ELF4 = ELF4 (Homo sapiens, UniProt Q99607 1-663)
Sequence of ELF4 (Q99607 whole entry): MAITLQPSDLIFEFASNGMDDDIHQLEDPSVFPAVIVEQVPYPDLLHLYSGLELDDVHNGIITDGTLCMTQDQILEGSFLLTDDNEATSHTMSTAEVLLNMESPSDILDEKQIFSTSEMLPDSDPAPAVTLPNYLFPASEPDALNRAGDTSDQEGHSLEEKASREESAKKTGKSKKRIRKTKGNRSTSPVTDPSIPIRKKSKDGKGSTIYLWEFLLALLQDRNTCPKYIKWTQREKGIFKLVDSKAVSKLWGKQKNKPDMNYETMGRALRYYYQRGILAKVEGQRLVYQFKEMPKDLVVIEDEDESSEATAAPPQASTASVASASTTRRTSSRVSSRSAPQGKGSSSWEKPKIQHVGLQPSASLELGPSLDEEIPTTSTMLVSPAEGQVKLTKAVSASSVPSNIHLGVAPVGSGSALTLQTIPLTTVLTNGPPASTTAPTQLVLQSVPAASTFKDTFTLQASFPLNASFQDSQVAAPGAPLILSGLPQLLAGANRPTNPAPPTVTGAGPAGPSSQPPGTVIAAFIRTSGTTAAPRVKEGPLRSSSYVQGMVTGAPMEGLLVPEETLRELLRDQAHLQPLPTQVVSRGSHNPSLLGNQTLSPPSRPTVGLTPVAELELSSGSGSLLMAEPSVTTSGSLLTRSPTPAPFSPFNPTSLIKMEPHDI
Summary of the method: as §1

ELK4 = target: T5, ELK4 (Homo sapiens, UniProt P28324-2 1-405)
T5 sequence: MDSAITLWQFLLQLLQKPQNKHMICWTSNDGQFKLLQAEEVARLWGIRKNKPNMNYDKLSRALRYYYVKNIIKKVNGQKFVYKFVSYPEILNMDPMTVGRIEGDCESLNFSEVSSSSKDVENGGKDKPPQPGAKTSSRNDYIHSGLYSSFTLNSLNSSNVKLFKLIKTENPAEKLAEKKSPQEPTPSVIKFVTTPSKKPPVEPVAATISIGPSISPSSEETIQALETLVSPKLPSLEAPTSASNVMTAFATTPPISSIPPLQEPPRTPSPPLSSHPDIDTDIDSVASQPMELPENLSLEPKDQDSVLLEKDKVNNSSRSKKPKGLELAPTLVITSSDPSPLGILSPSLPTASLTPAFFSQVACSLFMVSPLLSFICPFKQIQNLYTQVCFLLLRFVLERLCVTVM
Summary of the method: as §1

ELF3 = target: T6, ELF3 (Homo sapiens, UniProt P78545 1-371)
T6 sequence: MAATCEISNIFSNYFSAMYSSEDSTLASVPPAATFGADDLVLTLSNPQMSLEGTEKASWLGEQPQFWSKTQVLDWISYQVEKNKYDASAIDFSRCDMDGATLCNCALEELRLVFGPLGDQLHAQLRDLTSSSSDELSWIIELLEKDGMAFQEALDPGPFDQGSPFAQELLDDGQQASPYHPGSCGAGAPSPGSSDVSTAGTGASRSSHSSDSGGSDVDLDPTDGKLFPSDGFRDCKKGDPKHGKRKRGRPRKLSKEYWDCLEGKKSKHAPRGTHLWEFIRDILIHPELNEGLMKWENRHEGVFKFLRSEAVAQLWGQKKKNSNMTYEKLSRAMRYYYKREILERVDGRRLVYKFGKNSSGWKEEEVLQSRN
Summary of the method: as §1

ETV1 = ETV1 (Homo sapiens, UniProt P50549 1-477)
Sequence of ETV1 (P50549 whole entry): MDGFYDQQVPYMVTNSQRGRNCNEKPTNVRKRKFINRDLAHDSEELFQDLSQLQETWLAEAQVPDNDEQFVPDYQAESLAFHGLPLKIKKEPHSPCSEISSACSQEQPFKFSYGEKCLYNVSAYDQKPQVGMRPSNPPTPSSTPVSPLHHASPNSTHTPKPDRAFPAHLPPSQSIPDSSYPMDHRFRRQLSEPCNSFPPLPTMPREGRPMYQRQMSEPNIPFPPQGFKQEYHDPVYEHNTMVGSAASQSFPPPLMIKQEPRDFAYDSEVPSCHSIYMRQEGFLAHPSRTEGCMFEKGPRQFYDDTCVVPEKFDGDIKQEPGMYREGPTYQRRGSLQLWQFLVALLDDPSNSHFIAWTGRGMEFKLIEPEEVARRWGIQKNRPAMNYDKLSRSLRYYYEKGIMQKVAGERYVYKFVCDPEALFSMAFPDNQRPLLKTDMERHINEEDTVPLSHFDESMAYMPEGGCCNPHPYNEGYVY
Summary of the method: as §1

ERF = target: T7, ERF (Homo sapiens, UniProt P50548 1-548)
T7 sequence: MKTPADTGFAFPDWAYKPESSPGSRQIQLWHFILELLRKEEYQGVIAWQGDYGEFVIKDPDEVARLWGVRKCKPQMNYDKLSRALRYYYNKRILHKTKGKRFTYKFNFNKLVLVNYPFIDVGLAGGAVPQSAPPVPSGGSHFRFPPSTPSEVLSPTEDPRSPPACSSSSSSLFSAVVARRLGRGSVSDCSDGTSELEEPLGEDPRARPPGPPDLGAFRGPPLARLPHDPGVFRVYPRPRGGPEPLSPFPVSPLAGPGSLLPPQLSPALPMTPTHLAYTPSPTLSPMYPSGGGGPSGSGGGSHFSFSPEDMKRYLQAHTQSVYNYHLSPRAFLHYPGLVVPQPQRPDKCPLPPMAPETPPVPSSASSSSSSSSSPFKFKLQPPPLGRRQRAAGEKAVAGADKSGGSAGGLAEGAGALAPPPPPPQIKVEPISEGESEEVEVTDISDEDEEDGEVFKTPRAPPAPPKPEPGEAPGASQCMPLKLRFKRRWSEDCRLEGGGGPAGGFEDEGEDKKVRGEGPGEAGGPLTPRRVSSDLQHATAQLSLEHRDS
Summary of the method: as §1

ETV3L = target: T8, ETV3L (Homo sapiens, UniProt Q6ZN32 1-361)
T8 sequence: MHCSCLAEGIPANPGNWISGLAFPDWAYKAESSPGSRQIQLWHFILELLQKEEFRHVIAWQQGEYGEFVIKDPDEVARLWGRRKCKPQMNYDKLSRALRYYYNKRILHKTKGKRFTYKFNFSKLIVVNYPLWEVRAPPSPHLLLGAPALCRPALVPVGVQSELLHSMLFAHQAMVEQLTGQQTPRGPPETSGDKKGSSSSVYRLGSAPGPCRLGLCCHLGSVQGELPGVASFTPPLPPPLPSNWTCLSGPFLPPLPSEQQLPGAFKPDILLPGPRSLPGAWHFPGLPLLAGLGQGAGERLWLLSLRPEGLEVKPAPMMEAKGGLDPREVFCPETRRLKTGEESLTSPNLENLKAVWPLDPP
Summary of the method: as §1

ETS2 = target: T9, ETS2 (Homo sapiens, UniProt P15036 1-469)
T9 sequence: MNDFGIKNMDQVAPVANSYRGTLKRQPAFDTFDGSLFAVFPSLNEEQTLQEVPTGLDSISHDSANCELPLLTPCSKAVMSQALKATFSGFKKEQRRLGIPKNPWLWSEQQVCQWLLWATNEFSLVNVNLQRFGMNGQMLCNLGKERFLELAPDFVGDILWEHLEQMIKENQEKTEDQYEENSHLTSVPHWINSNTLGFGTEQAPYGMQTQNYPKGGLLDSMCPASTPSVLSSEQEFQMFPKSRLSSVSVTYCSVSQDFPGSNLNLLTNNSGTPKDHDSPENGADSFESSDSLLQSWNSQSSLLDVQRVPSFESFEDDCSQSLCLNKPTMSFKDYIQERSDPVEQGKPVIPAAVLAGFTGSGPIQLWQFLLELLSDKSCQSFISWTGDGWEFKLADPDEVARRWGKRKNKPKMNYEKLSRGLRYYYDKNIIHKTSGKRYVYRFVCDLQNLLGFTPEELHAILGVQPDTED
Summary of the method: as §1

SPDEF = target: T10, SPDEF (Homo sapiens, UniProt O95238 1-335)
T10 sequence: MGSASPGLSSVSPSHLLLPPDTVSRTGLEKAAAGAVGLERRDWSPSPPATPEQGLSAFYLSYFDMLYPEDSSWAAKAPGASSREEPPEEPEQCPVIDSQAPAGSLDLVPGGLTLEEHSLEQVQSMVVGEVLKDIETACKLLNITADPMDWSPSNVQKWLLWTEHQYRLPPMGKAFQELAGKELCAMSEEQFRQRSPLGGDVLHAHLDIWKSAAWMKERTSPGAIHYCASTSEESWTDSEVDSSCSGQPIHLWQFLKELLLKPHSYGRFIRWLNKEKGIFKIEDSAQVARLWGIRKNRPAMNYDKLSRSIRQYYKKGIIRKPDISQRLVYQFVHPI
Summary of the method: as §1

ETV3 = target: T11, ETV3 (Homo sapiens, UniProt P41162-2 1-143)
T11 sequence: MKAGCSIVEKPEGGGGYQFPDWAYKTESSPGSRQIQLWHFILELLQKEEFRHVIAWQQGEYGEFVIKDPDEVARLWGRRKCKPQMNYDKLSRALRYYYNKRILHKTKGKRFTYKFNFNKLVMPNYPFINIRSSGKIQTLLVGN
Summary of the method: as §1

ETV6 = ETV6 (Homo sapiens, UniProt P41212 1-452)
Sequence of ETV6 (P41212 whole entry): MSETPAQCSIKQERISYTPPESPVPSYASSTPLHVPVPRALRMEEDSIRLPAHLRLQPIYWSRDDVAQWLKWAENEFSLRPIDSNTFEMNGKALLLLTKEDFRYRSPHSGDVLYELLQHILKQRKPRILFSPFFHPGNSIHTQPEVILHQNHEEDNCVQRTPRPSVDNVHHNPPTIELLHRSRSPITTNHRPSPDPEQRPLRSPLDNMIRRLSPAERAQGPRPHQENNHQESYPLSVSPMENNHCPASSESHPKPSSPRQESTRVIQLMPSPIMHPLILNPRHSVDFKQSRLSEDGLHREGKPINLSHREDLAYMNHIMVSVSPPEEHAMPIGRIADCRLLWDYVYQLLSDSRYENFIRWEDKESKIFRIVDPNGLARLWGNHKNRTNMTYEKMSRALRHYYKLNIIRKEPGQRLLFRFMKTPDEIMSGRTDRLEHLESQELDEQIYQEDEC
Summary of the method: as §1

Sequence: TGGATA
- binding signal (ELK1): 1.05 fold enrichment (6-mer frequency, TF over GST control)
- binding signal (GABPA): 1.1 fold enrichment (6-mer frequency, TF over GST control)
- binding signal (ERG): 1.08 fold enrichment (6-mer frequency, TF over GST control)
- binding signal (SPIB): 1.12 fold enrichment (6-mer frequency, TF over GST control)
- binding signal (SPIC): 1.04 fold enrichment (6-mer frequency, TF over GST control)
- binding signal (ELF4): 1.05 fold enrichment (6-mer frequency, TF over GST control)
- binding signal (ELK4): 1.07 fold enrichment (6-mer frequency, TF over GST control)
- binding signal (ELF3): 1.16 fold enrichment (6-mer frequency, TF over GST control)
- binding signal (ETV1): 1.09 fold enrichment (6-mer frequency, TF over GST control)
- binding signal (ERF): 1 fold enrichment (6-mer frequency, TF over GST control)
- binding signal (ETV3L): 1.04 fold enrichment (6-mer frequency, TF over GST control)
- binding signal (ETS2): 1.06 fold enrichment (6-mer frequency, TF over GST control)
- binding signal (SPDEF): 1.06 fold enrichment (6-mer frequency, TF over GST control)
- binding signal (ETV3): 1.06 fold enrichment (6-mer frequency, TF over GST control)
- binding signal (ETV6): 1 fold enrichment (6-mer frequency, TF over GST control)
